Results taken from PubChem BioAssay AID624139 (Broad Institute, 2012).
The campaign covered roughly 17,000 compounds. About 220 (1.3%) were called active.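 The calls were made as follows: active = spot fluorescence over background significantly raised, with a chance value under 7% in all four replicate spots of the compound; inactive = the rest.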 Many of the other results were omitted from the sample, so actives are more common in it than they were.

Target: Nuclear factor NF-kappa-B p105 subunit (Homo sapiens) (UniProt P19838)
Sequence (P19838 1-433 limits assumed): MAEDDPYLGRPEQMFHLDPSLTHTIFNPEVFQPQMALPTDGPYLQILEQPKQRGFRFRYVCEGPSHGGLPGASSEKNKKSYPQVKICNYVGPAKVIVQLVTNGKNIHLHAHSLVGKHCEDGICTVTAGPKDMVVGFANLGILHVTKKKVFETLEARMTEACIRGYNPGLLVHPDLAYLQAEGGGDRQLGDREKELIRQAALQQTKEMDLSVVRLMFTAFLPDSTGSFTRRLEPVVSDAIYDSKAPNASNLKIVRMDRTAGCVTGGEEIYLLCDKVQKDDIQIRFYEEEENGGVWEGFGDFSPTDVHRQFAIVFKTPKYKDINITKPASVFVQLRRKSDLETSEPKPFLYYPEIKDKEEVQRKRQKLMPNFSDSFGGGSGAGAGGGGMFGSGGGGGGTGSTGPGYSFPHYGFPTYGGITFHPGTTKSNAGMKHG
Experiment: binders of NF-kB p50 subunit, primary screen, biochemical, small molecule microarray, anti-His fluorescence (AID 624139);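 also: probe protein is his-tagged human p50 processed subunit at 1 µg/ml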
Settings: anti-His fluorescence binding

outcome, inactive:
CC(C)NC(=O)N(C)C[C@H]1Oc2ccc(NS(=O)(=O)c3cn(C)cn3)cc2CC(=O)N([C@@H](C)CO)C[C@H]1C, COc1cccc(/C=C(\C#N)C(=O)Nc2c(C)n(C)n(-c3ccccc3)c2=O)c1, Cc1nc(SCC(=O)N2c3ccccc3Sc3ccccc32)nc2c1CCCC2, Cc1noc(C)c1NC(=O)N(C)C[C@@H]1OCCCC[C@H](C)Oc2ccc(NC(=O)CCC(F)(F)F)cc2C(=O)N([C@@H](C)CO)C[C@@H]1C, Cc1cc(O)c2c(c1)C(=O)OC2c1c(O)cccc1O (stereo not given), Cc1ccc(N(C(C)C(=O)Nc2ccc(Br)cc2F)S(C)(=O)=O)cc1C (stereo not given), C[C@H](CO)N1C[C@H](C)[C@H](CN(C)C(=O)Nc2ccccc2C(F)(F)F)OCc2cn(nn2)CCCC1=O, C[C@H](CO)N1C[C@H](C)[C@@H](CN(C)S(=O)(=O)c2cn(C)cn2)Oc2c(NC(=O)C3CC3)cccc2C1=O, COc1cc(C)c(C(=O)Oc2cc(C)c(C(=O)Oc3cc(C)c(C(=O)NC(C)C(=O)O)c(O)c3)c(O[C@@H]3O[C@H](CO)[C@@H](O)[C@H](O)[C@H]3OC(C)=O)c2)c(OC)c1 (stereo not given in full), Cc1cc(C(=O)Nc2cccc3c2O[C@H](CN(C)C(=O)Nc2ccccc2)[C@@H](C)CN([C@H](C)CO)C3=O)n(C)n1, C[C@H]1CCCCO[C@@H](CN(C)Cc2ccncc2)[C@@H](C)CN([C@@H](C)CO)C(=O)c2cc(NC(=O)Nc3ccc(F)cc3)ccc2O1, OC(COc1ccc2ccccc2c1)Cn1cncn1 (stereo not given), C[C@@H]1CCCCO[C@@H](CN(C)S(=O)(=O)c2ccccc2)[C@@H](C)CN([C@@H](C)CO)C(=O)c2cc(NS(=O)(=O)c3cn(C)cn3)ccc2O1, COC(=O)c1c(NC(=O)c2cc(-c3ccccn3)nc3c(C)cc(C)cc23)sc(C)c1C, O=C1C(=O)N(CCn2c3ccccc3c3nc4ccccc4nc32)c2ccccc21, COc1ccc(S(=O)(=O)N(C)C[C@@H]2Oc3ccc(NS(=O)(=O)c4ccc(Cl)cc4)cc3C(=O)N([C@H](C)CO)C[C@H]2C)cc1, C[C@@H]1CN([C@@H](C)CO)C(=O)CCCn2cc(nn2)CO[C@H]1CN(C)S(=O)(=O)c1ccc(-n2cccn2)cc1, COc1cc(/C(C)=C/C(C)=C\C(=O)O)oc(=O)c1C, C[C@H](CO)N1C[C@H](C)[C@@H](CN(C)S(=O)(=O)c2cn(C)cn2)Oc2ccc(NS(=O)(=O)c3cn(C)cn3)cc2C1=O, COCCOC(=O)N1C(=O)[C@@]2(c3cc(C#CCC(C(=O)OC)C(=O)OC)ccc31)[C@H](c1ccc(OCCO)cc1)N1[C@H](c3ccccc3)[C@H](c3ccccc3)OC(=O)[C@H]1[C@@H]2C(=O)NC[C@H](O)c1ccccc1, O=c1[nH]c(CSCCO)nc2c1C1(CCCCC1)Cc1ccccc1-2, CNC[C@H]1Oc2ccc(N(C)C)cc2CC(=O)N([C@@H](C)CO)C[C@@H]1C, CCCN(C)C[C@@H]1Oc2ncc(C#Cc3ccccc3)cc2C(=O)N([C@H](C)CO)C[C@@H]1C, CC(C)NC(=O)Nc1ccc2c(c1)C(=O)N([C@@H](C)CO)C[C@@H](C)[C@H](CN(C)C(=O)Cc1ccccc1)OCCCC[C@H](C)O2, C[C@@H]1CN([C@@H](C)CO)C(=O)c2cc(NC(=O)C3CCCCC3)ccc2O[C@@H](C)CCCCO[C@@H]1CN(C)C(=O)Nc1ccccc1, COc1ccccc1NC(=O)c1ccc(OCC(=O)O)cc1, C[C@H](CO)N1C[C@H](C)[C@@H](CN(C)Cc2cccc3c2OCCCO3)OCc2cn(nn2)CCCC1=O, C[C@H]1CCCCO[C@@H](CN(C)C(=O)Nc2ccccc2)[C@@H](C)CN([C@@H](C)CO)C(=O)c2cc(NC(=O)CCC(F)(F)F)ccc2O1, Cc1ccc(S(=O)(=O)Nc2ccc3c(c2)C(=O)N([C@@H](C)CO)C[C@H](C)[C@@H](CN(C)S(=O)(=O)c2ccc(C)cc2)O3)cc1, C[C@@H]1CCCCO[C@@H](CN(C)C(=O)CCC(F)(F)F)[C@@H](C)CN([C@H](C)CO)C(=O)c2cc(NC(=O)CCC(F)(F)F)ccc2O1, CCOC(=O)c1sc(NC(=S)Nc2ccc3c(c2)OCCO3)c(C(=O)OCC)c1C, C[C@@H]1CN([C@@H](C)CO)C(=O)Cc2cc(NC(=O)CCC(F)(F)F)ccc2O[C@@H]1CN(C)C(=O)Nc1cccc2ccccc12, Cc1sc2nc(SCC(=O)Nc3ccccc3C(F)(F)F)nc(N)c2c1C, Cc1ccc(N(C(=O)COc2ccccc2[N+](=O)[O-])C2C=CS(=O)(=O)C2)cc1 (stereo not given), C[C@@H]1CN([C@@H](C)CO)C(=O)c2cc(NS(=O)(=O)c3cn(C)cn3)ccc2O[C@@H]1CN(C)C(=O)NC1CCCCC1, C[C@@H]1CN([C@H](C)CO)C(=O)c2cc(N(C)C)ccc2O[C@@H](C)CCCCO[C@@H]1CN(C)C(=O)CCCN(C)C, Cc1noc(C)c1S(=O)(=O)N(C)C[C@H]1Oc2ccc(NC(=O)Nc3cccc4ccccc34)cc2CC(=O)N([C@@H](C)CO)C[C@H]1C, O=C1O[C@H](c2ccccc2)[C@H](c2ccccc2)N2[C@H]1[C@@H](C(=O)N1CCN(c3ncccn3)CC1)[C@]1(C(=O)Nc3ccccc31)[C@H]2c1ccc(OCCO)cc1, C[C@H](CO)N1C[C@H](C)[C@@H](CN(C)Cc2ccncc2)Oc2ccc(NC(=O)Nc3ccccc3)cc2C1=O, C[C@@H]1CN([C@@H](C)CO)C(=O)c2cc(NC(=O)Nc3ccc4c(c3)OCO4)ccc2O[C@@H](C)CCCCO[C@@H]1CN(C)Cc1ccccc1, CC(C)NC(=O)Nc1ccc2c(c1)C(=O)N([C@@H](C)CO)C[C@H](C)[C@@H](CN(C)Cc1ccc(C(=O)O)cc1)OCCCC[C@H](C)O2, Cc1noc(C)c1S(=O)(=O)N(C)C[C@H]1OCCCC[C@@H](C)Oc2ccc(NC(=O)CCCN(C)C)cc2C(=O)N([C@H](C)CO)C[C@@H]1C, Cc1noc(C)c1S(=O)(=O)Nc1ccc2c(c1)C(=O)N([C@@H](C)CO)C[C@H](C)[C@@H](CN(C)C)OCCCC[C@@H](C)O2, Cc1ccc(C)c(NC(=O)CCC(=O)O)c1, C[C@H](CO)N1C[C@H](C)[C@H](CN(C)Cc2ccc(C(F)(F)F)cc2)Oc2ccc(NS(C)(=O)=O)cc2C1=O
